Results filed as inconclusive are left out. Where a call stands in place of a potency, no number is given. Calls of active or inactive are those of the source. Calls come from the whole dose curve; as a rule, active = well fitted inhibition curve with a large enough effect; inconclusive = small, poorly fitted or top-dose-only effect; inactive = flat fitted curve, though single readings scatter.
biological target: Calcium and integrin-binding protein 1 (Homo sapiens) (UniProt Q99828); experiment: Primary qHTS for Identification of Calcium Integrin Binding Protein 1 (CIB1) Competitor (AID 1508620); conditions: CIB1-GST / FITC-alphaIIb peptide fluorescence polarization; series mostly up to 114 µM;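 note: GST tagged CIB1 binding a fluorescein labelled alphaIIb integrin peptide tracer; top concentration of the series differs between compounds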
Sequence (Q99828 whole entry, looked up): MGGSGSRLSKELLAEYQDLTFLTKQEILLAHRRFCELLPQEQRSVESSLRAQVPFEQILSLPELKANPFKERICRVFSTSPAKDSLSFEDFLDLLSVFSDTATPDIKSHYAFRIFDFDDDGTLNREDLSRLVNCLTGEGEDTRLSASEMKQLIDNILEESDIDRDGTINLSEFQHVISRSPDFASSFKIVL
Procedure, shortened: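 CIB1-GST (1 uM final) and compound incubated 15 min at room temperature before adding FITC-alphaIIb peptide tracer (100 nM final). Competition for binding read by fluorescence polarization (ex 480, em 540) after another 15 min at room temperature.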

| SMILES | Potency |
| --- | --- |
| Cc1ccc(OCCn2c(CCNC(=O)c3ccccc3C)nc3ccccc32)cc1 | inactive |
| NC(=O)C1CCN(c2ncc(-c3ccc(Br)cc3)s2)CC1 | inactive |
| Cn1cc(P(=O)(c2ccccc2)c2ccccc2)c2ccccc21 | inactive |
| COc1cc(F)c(S(=O)(=O)N2CCN(S(=O)(=O)c3ccc(N)cc3)CC2)c(F)c1 | inactive |
| CN1CCN(C(=O)c2cccc(-c3ccc(CNc4ccc(N5CCN(C(=O)OC(C)(C)C)CC5)cc4)o3)c2)CC1 | inactive |
| Cc1cccc(Nc2nn3c(=O)c4ccccc4nc3s2)c1 | inactive |
| N#Cc1nc(Nc2cc(F)cc(F)c2)c2ncn(CCCN3CCCC3)c2n1 | inactive |
| O=S1(=O)N=C(Oc2ccccc2C(F)(F)F)c2ccccc21 | inactive |
| Cc1cnc(-c2ccccc2CO)nc1NCc1ccc(-c2cccnc2)cc1 | inactive |
| O=C(Nc1nnc(-c2ccncc2)s1)NC12CC3CC(CC(C3)C1)C2 | inactive |
| CC(=O)Nc1ccc(-c2c(NC(C)=O)sc3c2CCNC3)cn1 | inactive |
| O=C(NCc1ccc(F)cc1)n1c(-c2ccccc2)c(P(=S)(c2ccccc2)c2ccccc2)c2ccccc21 | inactive |
| COc1ccc2oc(NC3=NC(c4[nH]ncc4Cl)C4=C(CCCC4=O)N3)nc2c1 (centres undefined) | inactive |
| N#Cc1nc(Nc2ccccc2)nc(NC2CCCCC2)n1 | inactive |
| CN(C)c1ccc(-c2csc(N3CCC(C(N)=O)CC3)n2)cc1 | inactive |
| O=C1CCCC2=C1C(c1[nH]ncc1Cl)N=C(Nc1nc3cc([S+](=O)([O-])N4CCOCC4)ccc3o1)N2 (centres undefined) | inactive |
| COc1cccc(C2c3c(ncn(-c4ccc(NC(C)=O)cc4)c3=N)Oc3ccc4ccccc4c32)c1 (centres undefined) | inactive |
| Fc1cccc(-c2ccc(Nc3nc(-c4ccncc4)nc4ccccc34)cc2F)c1 | inactive |
| Cc1cc(NS(=O)(=O)c2cc3c(cc2F)NC(=O)CC3)ccc1Cl | inactive |
| Cc1nnc(-c2cnn(C)c2)n1CCCn1ccnc1 | inactive |

| SMILES | Potency |
| --- | --- |
| Cc1cc(C)nc(NC(=S)N2CCN(c3cc(Cl)c(Cl)c(Cl)c3)CC2)c1 | inactive |
| CCOC(=O)c1c(CNCc2ccccc2F)c2sc(C)cc2n1C | inactive |
| FC(F)(F)c1ccccc1-c1nc(NCc2ccc(-c3ccc4c(c3)OCO4)cc2)c2ccccc2n1 | inactive |
| Cc1ccc(CCN2C(=O)c3ccc(C(=O)O)cc3C2=O)cc1 | inactive |
| Fc1cc(Nc2nc(-c3ccncc3)nc3ccccc23)ccc1-n1cncn1 | inactive |
| Oc1ccc(CNCc2ccccc2F)c2cccnc12 | inactive |
| COc1cccc(-c2ccc3ncnc(NCc4ccc5c(c4)OCO5)c3c2)c1 | inactive |
| COc1cc2nc(N3CCN(C)CC3)nc(NCCN(C)C)c2cc1OC | inactive |
| CNc1oc(-c2cccc(Cl)c2)nc1C#N | inactive |
| O=C(CNC(=O)c1cccc(Cl)c1)OC(C(=O)Nc1cc(C(F)(F)F)ccc1Cl)c1ccccc1 (centres undefined) | inactive |
| O=C(Nc1cc(C(F)(F)F)ccc1Cl)C(O)Cc1ccccc1 (centres undefined) | inactive |
| CC(=O)Nc1sc2c(c1-c1nccs1)CCNC2 | inactive |
| Cc1ccc(OCCn2c(CCNC(=O)c3cccnc3)nc3ccccc32)cc1 | inactive |
| O=C1CCCC2=C1C(c1ccccc1)N=C(Nc1nc3ccccc3o1)N2 (centres undefined) | inactive |
| Cc1ccc(OCCn2c(CCNC(=O)c3cc([N+](=O)[O-])ccc3[N+](=O)[O-])nc3ccccc32)cc1 | inactive |
| O=C(O)c1ccc2c(c1)C(=O)N([C@]1(C(=O)O)CC1c1ccccc1)C2=O (some centres undefined) | inactive |
| Cc1cc2c(s1)c1cnn(Cc3ccc(Cl)c(Cl)c3)c(=O)c1n2C | inactive |
| Cc1ccc(-c2ccc(=O)n(CC(=O)NCCc3ncc[nH]3)n2)cc1 | inactive |
| Cc1cc(C)n2ncc(C(=O)NC(C)C)c2n1 | inactive |

— PubChem BioAssay (NCATS)
